The text below walks through data of PubChem BioAssay (NCATS).

A number with no mark means an inactive call. The rule behind the calls is not given here.
Potency is the fitted concentration of half-maximal effect.

The subject of this experiment is HIV-1 nucleocapsid protein NCp7 (binding to TG oligonucleotide). The experiment in a line: HIV Nucleocapsid (AID 346).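 Note: potency is for inhibitors that block NC binding and lower polarization.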 To be noted: HIV-1 NC / fluorescein-TGTGTGTG probe, fluorescence polarization. The gist of the method:
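Fluorescence polarization binding of 100 nM HIV-1 NC to 10 nM fluorescein-labelled TG4xF oligonucleotide. Buffer was Hepes pH 7.5 with 250mM NaCl, 1uM ZnCl2, TCEP and 2-mercaptoethanol. Compounds were incubated 1 hr at room temperature before the read.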
(Fluorescence polarisation rises when a labelled molecule tumbles more slowly, as on binding a larger partner.)
On to `CCNc1ncc2nc(C)c(=O)n(Cc3cccs3)c2n1`, for which the Potency is over 20 µM.

Regarding `N#Cc1ccc(CN2CCCC3(CCN(C(=O)c4ccncc4)CC3)C2)cc1`, the Potency was over 20 µM.

Turning to `COc1ccc(Oc2ncc3nc(-c4ccc(Cl)cc4)c(=O)n(CCC#N)c3n2)cc1`, the Potency was over 20 µM.

Turning to `O=C(c1cnccn1)N1CCC[C@@]2(CCN(c3ccccn3)C2)C1`, the Potency is over 20 µM.

Take `c1cncc(CNc2ncncc2-c2ccoc2)c1`: the Potency is over 20 µM.

Turning to `CN(C)c1ccc(-c2cncnc2Nc2ccc(F)cc2)cc1`, the Potency was over 20 µM.

Regarding `COc1ccccc1CNc1ccnc(-c2c(C)noc2C)n1`, the Potency is over 20 µM.

As for `Cc1noc(C)c1C(=O)N1CCC2(CCN(Cc3ccccc3)CC2)CC1`, the Potency was over 20 µM.

Consider `COCCn1c(=O)cnc2cnc(Nc3cccc(OC)c3)nc21`, for which the Potency is over 20 µM.

For the compound `O=c1c(-c2ccc(F)cc2)nc2cnc(N3CCNCC3)nc2n1-c1ccccc1`, the Potency is over 20 µM.

Regarding `N#Cc1cccc(NC(=O)N2CC3(CCN(C(=O)c4cc(C(F)(F)F)cc(C(F)(F)F)c4)CC3)C2)c1`, the Potency was over 20 µM.

On to `COc1ccc2[nH]cc(CCNc3nc(-c4ccc(C(=O)N(C)C)cc4)nc4ccccc34)c2c1`, for which the Potency is over 20 µM.

`CN1CCN(c2ncc3nc(-c4ccc(Cl)cc4)c(=O)n(Cc4ccc(F)cc4)c3n2)CC1`: the Potency is over 20 µM.

Take `Cn1c(=O)c(-c2ccc(F)c(F)c2)nc2cncnc21`: the Potency is over 4 µM.

For `Cn1cccc1C(=O)N1CCC2(CCCN(C(=O)Nc3ccccc3)C2)CC1`, the Potency was over 20 µM.

In the case of `O=C(O)C1CCN(c2ncnc3ccc(-c4ccccc4C(F)(F)F)cc23)CC1`, the Potency is over 20 µM.

Take `COc1ccc2[nH]cc(CCNc3cc(-c4ccccc4C)ncn3)c2c1`: the Potency was over 20 µM.

On to `N#Cc1ccc(CN2CCC3(CC2)CCN(C(=O)c2cc(C(F)(F)F)cc(C(F)(F)F)c2)CC3)cc1`, for which the Potency was over 20 µM.

With `CC(=O)NCCNc1ncncc1-c1ccccc1C(F)(F)F`, the Potency was over 20 µM.

For the compound `COc1cccc(Nc2ncc3nc(C)c(=O)n(CCC#N)c3n2)c1`, the Potency is over 20 µM.

`COc1ccc2[nH]cc(CCNc3cc(-c4ccccc4C(F)(F)F)ncn3)c2c1`: the Potency is over 20 µM.

As to `Cn1cc(-c2nc3cnc(N4CCNCC4)nc3n(Cc3ccc(F)cc3)c2=O)c2ccccc21`, the Potency is 20.8 µM.

`COc1ccccc1-c1nc(N(C)Cc2ccco2)c2ccccc2n1`: the Potency was over 20 µM.

Take `COc1cccc(-c2ccc3ncnc(NCc4cccnc4)c3c2)c1`: the Potency was over 20 µM.

On to `Cn1c(=O)c(-c2cc(F)cc(F)c2)nc2cnc(N3CCOCC3)nc21`, for which the Potency is over 20 µM.

`Cn1c(=O)c(-c2cccc(Cl)c2)nc2cncnc21`: the Potency is over 20 µM.

Take `COc1ccc(C(=O)N2CCC[C@@]3(CCN(Cc4ccncc4)C3)C2)cc1`: the Potency was over 20 µM.

`COCCn1c(=O)c(-c2ccc(Cl)cc2)nc2cncnc21`: the Potency is over 20 µM.

Consider `COc1ncc2nc(C)c(=O)n(C)c2n1`, for which the Potency was over 20 µM.

For `COc1cccc(Cn2c(=O)c(-c3ccccc3)nc3cnc(N4CCNCC4)nc32)c1`, the Potency was over 20 µM.

As to `CN1CCN(c2ncc3nc(-c4cn(C)c5ccccc45)c(=O)n(C)c3n2)CC1`, the Potency is over 20 µM.

As to `COc1ccccc1CNc1cc(-c2ccccc2C)ncn1`, the Potency was over 20 µM.

On to `COc1ccc(CNc2cc(-c3cccc(C#N)c3)ncn2)c(OC)c1`, for which the Potency was over 20 µM.

Take `COc1ccc(-c2nc3cnc(OC)nc3n(-c3ccccc3)c2=O)cc1`: the Potency is over 20 µM.

For the compound `Cc1nc2cnc(Oc3ccccc3)nc2n(CCc2ccccc2)c1=O`, the Potency was over 20 µM.

For the compound `CN(C)c1ccc(-c2ccc3ncnc(NC4CC4)c3c2)cc1`, the Potency is over 20 µM.

Turning to `Cc1cnc(CNc2cc(-c3ccoc3)ncn2)cn1`, the Potency was over 20 µM.

As to `O=C(c1cccc(F)c1)N1CCC[C@@]2(CCN(c3cccc(-c4ccccc4)c3)C2)C1`, the Potency is over 20 µM.

With `COc1ccccc1CCn1c(=O)c(-c2cccc(Cl)c2)nc2cncnc21`, the Potency is over 20 µM.

As to `CN(Cc1ccco1)c1cc(-c2ccccc2Cl)ncn1`, the Potency is over 20 µM.
